Shn3 inh set2 – reduction of Shn3 3'UTR firefly luciferase signal, primary screen, Schnurri-3 inhibitor project, cell-based, Clone20 osteoblasts, set 2; hit rate 0.52% among 360,000; inhibition, % at 12.5 µM; AID 588674, 2011; Clone20 osteoblast Shn3 3'UTR firefly luciferase, 24 h;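 active = mean inhibition of at least 75% with every replicate also reaching 75%; inconclusive = mean inhibition at least 75% but some replicate below; inactive = mean inhibition below 75%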;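 also: 0% = median of neutral control wells and 100% = pilot-screen positive control compound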
LMP1 NFkB inh – EBV LMP1-driven NF-kappaB luciferase reporter inhibitors, primary screen, cell-based, luminescence, single point | AID 504558, 2011 | inhibition, % at 12.5 µM | LMP1-induced NF-kappaB luciferase reporter cells | hit rate 0.69% among 350,000; in the data active = inhibition above about 41%; inconclusive = no clear call, values can overlap the other calls;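 also: 0% = neutral control wells and 100% = reference inhibitor control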
NSD2 inh – NSD2 histone methyltransferase inhibitors, primary screen, biochemical, AlphaScreen, single concentration, set 2; inhibition, % at 12.5 µM; hit rate 0.54% among 310,000; NSD2 peptide methylation, 120 min; Histone-lysine N-methyltransferase NSD2 (Homo sapiens), O96028; AID 743445, 2014; in the data active = inhibition above about 50%
Glyco luc inh – increase of ERlucT glycosylation luciferase signal, primary screen, N-linked glycosylation inhibitor project, D54 ERlucT cells, luminescence, set 2. D54 ERlucT glycosylation luciferase reporter, 24 h; percent of 100 nM tunicamycin response. reporter increase, % at 12.5 µM. hit rate 0.23% among 360,000. AID 588692, 2011;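 active = mean luciferase reporter signal, scaled so untreated is 0 and the glycosylation-blocking control 100, at or above a set limit in every replicate; inconclusive = mean reaches the limit but not every replicate does; inactive = mean below the limit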;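 also: luciferase carries N-glycosylation sites so blocking glycosylation raises the light; 0% = median of neutral control wells and 100% = median of 100 nM tunicamycin wells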
PAX8 inh HTS – inhibitors of PAX8-driven TPO luciferase reporter, primary screen, RMG-I cells, single concentration; SteadyGlo, 24 h; inhibition, % at 12.6 µM; hit rate 1.2% among 360,000;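 active = mean replicate inhibition at least 60% with every replicate also reaching 60%; inconclusive = only one of the two criteria is met; inactive = mean below 60% and not all replicates reaching 60%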;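 also: luciferase light reporting Pax8 driven TPO promoter activity; plate controls were median of neutral control wells for no effect and mitoxantrone controls for full effect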
Env fusion inh – inhibitors of HIV-1 Env-driven cell-cell fusion, primary screen, HeLa-JRFL effector, CEM21 target cells, luciferase; hit rate 1.1% among 360,000; inhibition, % at 12.3 µM;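 active = mean replicate inhibition score of at least 50 and every replicate individually at or above 50; inconclusive = only one of the two criteria met; inactive = mean below 50 and not all replicates reaching 50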;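 also: 0% = plate neutral controls and 100% = maraviroc near 300 nM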
An asterisk follows results filed as active; [ ] = dose if it differs, or a comment. The list is not random: actives were taken first. Their share in the collection is about 2.8%.

How did Cc1cccc(-n2c(/C=C/c3ccc([N+](=O)[O-])o3)nc3ccccc3c2=O)c1 do in these assays?
Shn3 inh set2: -47; LMP1 NFkB inh: 84*; NSD2 inh: 1; Glyco luc inh: -18; PAX8 inh HTS: 31

Results for COc1cc2c3cc1Oc1cc(ccc1O)C[C@@H]1c4c(cc(OC)c(O)c4Oc4ccc(cc4)C[C@H]3N(C)CC2)CCN1C ?
Shn3 inh set2: -17; LMP1 NFkB inh: 83*; Glyco luc inh: -6; PAX8 inh HTS: 22; Env fusion inh: 10

How did O=c1c2ccccc2nc(/C=C/c2ccc([N+](=O)[O-])o2)n1-c1ccc(O)cc1 do in these assays?
Shn3 inh set2: 98*; LMP1 NFkB inh: 86*; NSD2 inh: -3; Glyco luc inh: -18; PAX8 inh HTS: 69*; Env fusion inh: inactive

Results for Cc1nc2ccccc2c(=O)n1-c1cc([N+](=O)[O-])cc([N+](=O)[O-])c1 ?
Shn3 inh set2: 10; LMP1 NFkB inh: 4; NSD2 inh: 2; Glyco luc inh: 1; PAX8 inh HTS: 1; Env fusion inh: 13

Results for CCCNC(=O)N1[C@@H]2Cn3c(ccc(-c4ccccc4OC)c3=O)[C@H]1[C@@H](C(=O)O)[C@@H]2CO ?
PAX8 inh HTS: -8

Results for O=C(Cc1ccncc1)N1CCCCN2[C@H](CO)[C@H](c3ccc(C#Cc4ccccc4F)cc3)[C@@H]2C1 ?
PAX8 inh HTS: -2

Results for CC(=O)OC1CC2(O)C3CCC4CC(O)CCC4(C)C3CCC2(C)C1C1=CC(=O)OC1 (stereo unspecified) ?
Shn3 inh set2: -24; LMP1 NFkB inh: 72*; NSD2 inh: 10; Glyco luc inh: -17; Env fusion inh: 102*

Results for COC(=O)C1=C(C(=O)OC)C2OC1c1cc3ccccc3cc12 ?
Shn3 inh set2: 95*; LMP1 NFkB inh: 36; NSD2 inh: -4; Glyco luc inh: -21; PAX8 inh HTS: 109*; Env fusion inh: 23

What do the screens show for `CC(C)NC(=O)N1[C@@H]2Cn3c(ccc(-c4cccc(C(=O)N(C)C)c4)c3=O)[C@H]1[C@@H](C(=O)O)[C@@H]2CO`?
Env fusion inh: -12[16.7 µM]

What do the screens show for `COc1ccc(OC(=O)N(C)C[C@@H]2OCc3ccccc3-c3c(n(C)c4ccccc34)C(=O)N([C@H](C)CO)C[C@@H]2C)cc1`?
Shn3 inh set2: 8; LMP1 NFkB inh: -4; Glyco luc inh: -2; PAX8 inh HTS: 24; Env fusion inh: 69*

What do the screens show for `O=c1[nH]c(CN2CC=C(c3ccccc3)CC2)nc2cc(C(F)(F)F)ccc12`?
Shn3 inh set2: 16; LMP1 NFkB inh: 44*; NSD2 inh: -2; Glyco luc inh: 9

What do the screens show for `O=C(Cc1cccnc1)N1CCCCN2[C@H](CO)[C@H](c3ccc(C#CC4CC4)cc3)[C@H]2C1`?
PAX8 inh HTS: 17

How did O=C(Cc1ccncc1)N1CCCCN2[C@@H](CO)[C@H](c3ccc(C#Cc4ccccc4F)cc3)[C@@H]2C1 do in these assays?
PAX8 inh HTS: 5

Results for COc1cc2c3cc1Oc1c(OC)c(OC)cc4c1[C@H](Cc1ccc(cc1)Oc1cc(ccc1O)C[C@H]3N(C)CC2)N(C)CC4 ?
Shn3 inh set2: -8; LMP1 NFkB inh: -38; Glyco luc inh: -11; PAX8 inh HTS: 16; Env fusion inh: -9

Results for CC1CC(C)CC(C)C(O)C(C#N)=CC=CCC(C2CCCC2C(=O)O)OC(=O)CC(O)C(C)C1 (stereo unspecified) ?
Shn3 inh set2: 97*; LMP1 NFkB inh: inconclusive; NSD2 inh: 1; Glyco luc inh: -19; PAX8 inh HTS: 102*; Env fusion inh: 71*

What do the screens show for `CC1OC(OC2C(O)CC(OC3C(O)CC(OC4CCC5(C)C(CCC6C5CCC5(C)C(C7=CC(=O)OC7)C(O)CC65O)C4)OC3C)OC2C)CC(O)C1O` (stereo unspecified)?
Shn3 inh set2: 2; LMP1 NFkB inh: 62*; NSD2 inh: 4; Glyco luc inh: -17; PAX8 inh HTS: -16; Env fusion inh: 63*

How did Cc1cccc(CN2CCN(Cc3ccc(Cl)cc3)CC2)c1 do in these assays?
Shn3 inh set2: 15; LMP1 NFkB inh: 84*; NSD2 inh: 10; Glyco luc inh: -2

What do the screens show for `Nc1c(C(=O)OCc2ccccc2)c2nc3ccccc3nc2n1Cc1cccs1`?
Shn3 inh set2: 5; LMP1 NFkB inh: -18; NSD2 inh: -1; Glyco luc inh: 0; Env fusion inh: 9

Results for CC(=O)OC1CC(OC2C(O)CC(OC3C(O)CC(OC4CCC5(C)C(CCC6C5CCC5(C)C(C7=CC(=O)OC7)C(O)CC65O)C4)OC3C)OC2C)OC(C)C1OC1OC(CO)C(O)C(O)C1O (stereo unspecified) ?
Shn3 inh set2: 8; LMP1 NFkB inh: 30; Glyco luc inh: -16; PAX8 inh HTS: 104*; Env fusion inh: 85*

Results for CC(=O)O[C@@H]1CC[C@]2(C)C3CC[C@@]4(C)C(C[C@@H](O)[C@@H]4O)C3[C@@H](OC(C)=O)C[C@H]2C1 (stereo partly specified) ?
Shn3 inh set2: 54; LMP1 NFkB inh: 3; NSD2 inh: 2; Glyco luc inh: -5; Env fusion inh: 7

What do the screens show for `COc1ccc(OC(=O)N(C)C[C@H]2OCc3ccccc3-c3c(n(C)c4ccccc34)C(=O)N([C@H](C)CO)C[C@H]2C)cc1`?
PAX8 inh HTS: 0

What do the screens show for `O=c1c2ccccc2nc(/C=C/c2ccccc2)n1-c1ccc(O)cc1`?
Shn3 inh set2: 13; LMP1 NFkB inh: -11; NSD2 inh: 2; Glyco luc inh: 2; PAX8 inh HTS: 34; Env fusion inh: 2

Results for CCN(CC)C(=O)COc1cc(C)cc2oc(=O)c3c(c12)CCCC3 ?
Shn3 inh set2: -2; LMP1 NFkB inh: 3; NSD2 inh: 14; Glyco luc inh: 1; PAX8 inh HTS: 82*; Env fusion inh: -17

What do the screens show for `OCC[n+]1c2ccccc2nc2ccc(N3CCOCC3)cc21`?
Shn3 inh set2: -1; NSD2 inh: 82*; Glyco luc inh: 4; PAX8 inh HTS: 5; Env fusion inh: 34

How did CCC(C)OC(=O)c1c(N)n(Cc2cccs2)c2nc3ccccc3nc12 (stereo unspecified) do in these assays?
Shn3 inh set2: 14; LMP1 NFkB inh: 9; NSD2 inh: -3; Glyco luc inh: 17; Env fusion inh: 61*

How did O=C(CCc1ccccc1)N1Cc2cc(N3CCOCC3)ccc2-n2nncc2C1 do in these assays?
Shn3 inh set2: 13; Glyco luc inh: 7; PAX8 inh HTS: 8; Env fusion inh: -21

Screening data from PubChem BioAssay.
